TGFb inhibitor = inhibitors of TGF-b signaling; HepG2 CAGA-GFP TGF-b/SMAD3 reporter, GFP fluorescence, 18 h; TGF-beta stimulated, 500 pg/mL final; AID 588855; hit rate 1.2% among 410,000; Potency, µM (highest dose often 46.1 µM), without a hit: at the highest dose activity, negative = inhibition, most hits filed as inhibitors; also: % is scaled to controls: 0 for no effect and ±100 for the full control effect; nearly all actives have a fitted effect of over 65% in size
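Inhibition was scored as loss of TGF-beta-induced (500 pg/mL final, 18 hours, 37 degrees C) GFP in HEPG2 cells carrying a CAGA-GFP reporter, in DMEM with 1% FBS. Well GFP was summed per cell; Activity was normalised to unstimulated and stimulated DMSO wells, then concentration-response fitting.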
ATXN viability = reduces viability in counter-screen for ATXN expression inhibitors | Potency, µM (highest dose often 56.7 µM), usual class: cytotoxic | hit rate 0.49% among 400,000 | S2 cells (HEK-293 line with an ATXN2-luciferase reporter) viability, CellTiter-Fluor protease fluorescence, 24 h; also: nearly all actives have a fitted effect of over 40% in size
HT1080 IDH1KD tx = kills HT-1080 cells with IDH1 knockdown; hit rate 2% among 360,000; HT-1080 IDH1 knockdown viability, ATP luminescence, 48 h; AID 686971; Potency, µM (titrated, usually from 46.1 µM), without a hit: at the highest dose activity, negative = toxicity, usual class: cytotoxic;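 also: 0% = DMSO wells and -100% = cell-free medium wells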
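Luminescent ATP read-out (CellTiter-Glo, 10 min at room temperature) after 48 h compound exposure at 37 °C gave viability of IDH1-knockdown HT-1080 cells. Activity was normalised to DMSO and cell-free wells, then fitted as concentration-response curves.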
HT1080-NT tox = kills 2HG-producing HT-1080-NT fibrosarcoma cells; HT-1080-NT fibrosarcoma viability, CellTiter-Glo ATP luminescence, 48 h; Potency, µM (titrated, usually from 46.1 µM), for inactives: top-dose activity, negative = less viability, usual class: cytotoxic; hit rate 1.6% among 360,000; AID 686970;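 also: NT is the 2HG producing partner of a matched IDH1 knockdown line; 0% = DMSO-treated cells and -100% = media-only wells without cells; nearly all actives have a fitted effect of over 55% in size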
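A 48-hour cytotoxicity screen used HT-1080-NT cells plated 2 hours before compound delivery. ATP-based CellTiter-Glo luminescence measured viability, normalized to DMSO and no-cell controls.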
HepG2 viability = HepG2 cytotoxicity, counter-screen for TGF-b inhibitors. HepG2 CAGA-GFP viability, ATP luminescence, 18 h. Potency, µM (highest dose often 46.1 µM), inactives show at the highest dose activity change, negative = cytotoxicity, usual class: cytotoxic. hit rate 0.76% among 410,000. AID 588856
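CellTiter-Glo luminescence gave cytotoxicity after 18 hours at 37 degrees C. The cells were HepG2 CAGA-GFP in 1% FBS DMEM, stimulated with 500 pg/mL TGF-beta after compound addition. %Activity was normalised to no-cell wells (complete cell-killing) and DMSO (no toxicity), and curves were fitted and classified.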
ATXN2 expr inh = inhibitors of ATXN2 expression. HEK-293 ATXN2-luciferase reporter, luminescence, 24 h. Potency, µM (series often up to 57 µM), inactives show at the top dose activity change, negative = inhibition, hits mostly inhibitors. hit rate 0.72% among 360,000. AID 1745845; also: % is scaled to controls: 0 for no effect and ±100 for the full control effect; nearly all actives have a fitted effect of over 55% in size
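qHTS (up to 57 uM final) was run with 24 h compound exposure of reporter cells at 37 °C. Each well was multiplexed: SteadyGlo luminescence measured ATXN2-luciferase expression after a fluorogenic Gly-Phe-AFC viability readout (25 uM final).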
Numbers without * were called inactive; i = inactive; ? = inconclusive; · = no result shown; ! = not active in a repeat; [ ] = dose if it differs, or a comment. Only some compounds are listed: those with a hit (about 3.9% of all), similar ones and a draw of the others. Calls follow the shape of the dose curve; as a rule, active = well fitted curve in the direction sought with a large enough effect; inconclusive = small, poorly fitted or top-dose-only effect, or another doubt; inactive = no such curve, though single readings can be large; an effect the other way counts as inactive or inconclusive. Potency is read from the fitted curve at half-maximal effect.

SMILES	TGFb inhibitor	ATXN viability	HT1080 IDH1KD tx	HT1080-NT tox	HepG2 viability	ATXN2 expr inh
CCOC(=O)c1c(C)oc2nc(C)nc(N3CCN(c4cccc(C)c4C)CC3)c12	-14.1%	i	·	·	-4.5%	-2.9%
FC(F)(F)c1cc(-c2ccco2)nc(-n2cnc3ccccc32)n1	-2.4%	i	10.4%	5.6%	-10.6%	?
O=S(=O)(c1ccccc1)N1CCC(O)(CSc2ccccc2)CC1	-12.6%	i	-24.5%	23.1µM*	-8.7%	-26.7%
COc1cccc(/C=N/NC(=O)C(=O)N/N=C/c2cccc(OC)c2OC)c1OC	-0.4%	i	23.1µM*	?	3.1%	-11.5%
C#CCOCCOCCOCCNc1nc(N2CCN(C(=O)CCCCCCCCCCNC(=O)[C@@H](CCSC)n3cc(CCO)nn3)CC2)nc(N2CCN(C(=O)CCCCCCCCCCNC(=O)[C@H](CCCN=C(N)N)n3cc(C[C@@H](C)CC)nn3)CC2)n1	?	15.8µM*	?	?	-80.3%	?
CSc1cccc(Nc2nc3c(S(=O)(=O)c4ccccc4)nnn3c3ccc(Cl)cc23)c1	7.3%	i	·	·	6.9%	-1.1%
CCCC(=O)NC1=C(Cl)C(=O)c2ccccc2C1=O	-31.0%	·	7.31µM*	?	-105.5%	-19.3%
CCOC(=O)c1ccc(NC(=O)CSc2cc(-c3ccccc3)nc(C)n2)cc1	-20.7%	·	·	·	-25.5%	·
CCCc1[nH]c2ccc(C(=O)OC)cc2c1CCC	-12.0%	?	-15.1%	3.8%	-32.8%	-1.7%
O=C(CCl)N(Cc1cc(=O)[nH]c2ccccc12)c1ccccc1	11.2µM*	?	?	-13.6%	-92.1%	·
CC(C)CC(=O)Nc1nc2ccc(S(=O)(=O)N3CCOCC3)cc2s1	1.6%	i	18.4µM*	9.2µM*	0.0%	-9.1%
O=C(O)c1cccc(COc2ccc(CO)cc2Cl)c1	-10.9%	i	-15.7%	-15.5%	-23.6%	0.282µM*
O=C1C(Cl)=C(NCc2ccco2)C(=O)c2ccccc21	11.2µM*	?	16.4µM*	?	-108.9%	-12.9%
COC(=O)/C(=C\Nc1ccc(Cl)cc1Cl)NC(=O)c1ccc(OC)cc1	-15.5%	?	1.64µM*	3.26µM*	-8.7%	-14.3%
CCOC(=O)CSC1=C(C#N)C(c2ccc(C)s2)CC(=O)N1 (stereo unspecified)	?	i	1.78µM*	0.708µM*	-30.7%	-25.1%
Cc1cc2cc(CN(CC3CCCO3)C(=S)Nc3ccccc3)c(=O)[nH]c2cc1C (stereo unspecified)	?	?	?	11.6µM*	-17.2%	-29.2%
CC(=O)c1c(C)[nH]c(C(=O)OCC(=O)Nc2ccc(Cl)c(S(=O)(=O)N(C)C)c2)c1C	?	12.6µM*	23.1µM*	?	1.3%	·
Cc1ccc(C)c(NC(=O)CSc2cn(CC(=O)N3CCCCC3)c3ccccc23)c1	0.0%	·	·	·	-9.1%	·
CCN(CC)CCCNc1ccc2ncn3c4ccc(O)cc4c(=O)c1c23	16.1%	?	?	-24.1%	-28.7%	?
C(=C\c1ccccc1)/CN1CCN(C(c2ccccc2)c2nnnn2C2CCCC2)CC1 (stereo unspecified)	?	?	?	?	-7.6%	-35.5%
Cc1ccc2c(c1)N(C(=O)N1CCC(C(=O)NCCc3ccc(Cl)cc3)CC1)CC(C)O2 (stereo unspecified)	-18.6%	·	·	·	-16.4%	·
Cc1ccc(Cl)cc1NC(=O)N1CCC(CN2CCc3ccccc3C2)CC1	6.1%	·	·	·	1.8%	·
O=C(C1CC1)N1c2ccccc2Sc2ccccc21	?	i	18.4µM*	?	0.5%	-32.5%
CCOC(=O)N1CCC(NC(=O)c2cnn(-c3ccc(C)cc3)c2C2CCN(C(=O)OC(C)(C)C)CC2)CC1	0.0%	·	·	·	0.2%	·
Cc1cnc(SCc2ccccn2)nc1C1CCCN(C(=O)c2coc3c2C(=O)CCC3)C1 (stereo unspecified)	·	i	·	·	·	·
SMILES	TGFb inhibitor	ATXN viability	HT1080 IDH1KD tx	HT1080-NT tox	HepG2 viability	ATXN2 expr inh
O=C(CCS(=O)(=O)c1ccccc1)Nc1nc(-c2ccc(F)cc2)cs1	?	i	20.6µM*	?	-52.4%	-6.5%
COc1cccc(C2=CC(c3ccc(N(C)C)cc3)n3nnnc3N2)c1 (stereo unspecified)	4.0%	i	?	-16.1%	-29.8%	-4.1%
CCOc1ccc(N(CC)S(=O)(=O)N2CCCC(C(=O)NCc3ccccc3Cl)C2)cc1 (stereo unspecified)	?	·	·	·	-16.6%	·
CCS(=O)(=O)N1CCc2cc(C(=O)Nc3cccc(NC(C)=O)c3)ccc21	18.0%	i	·	·	-8.5%	9.5%
CCc1ccccc1NC(=O)Cn1cc2c(n1)CCC(C)C2 (stereo unspecified)	6.3%	i	·	·	4.3%	10.7%
CC(=O)c1cccc(CN2CCCC(C(=O)c3ccc4c(c3)OCO4)C2)c1 (stereo unspecified)	-19.0%	i	-24.7%	2.0%	-19.5%	-16.2%
Cc1cc(N2CCCC2)c(F)cc1/C=C\[N+](=O)[O-]	11.2µM*	·	?	?	-44.2%	0.6%[11.3 µM]
CC(C)(C)OC(=O)N1CCC(c2c(C(=O)NCCCN3CCc4ccccc4C3)cnn2-c2ccccc2)CC1	?	·	·	·	-39.5%	·
O=C(c1cc(F)cc(F)c1)N1CCC(c2nc(-c3ccc(S(=O)(=O)N4CCCC4)cc3)no2)CC1	?	·	·	·	-1.5%	·
CCc1sc(C(=O)NC)cc1Br	5.5%	i	-10.2%	11.6%	-1.0%	2.7%
COc1cc(C2c3cc4c(cc3OC(NNC(N)=S)C2C)OCO4)cc(OC)c1OC (stereo unspecified)	?	?	?	1.84µM*	-22.7%	3.6%
CCOc1ccc(C(=O)NCCc2csc(-c3ccc(C(F)(F)F)cc3)n2)cc1OCC	0.0%	·	·	·	-1.4%	·
Cc1ccc2cc(/C=C/C(=O)c3ccco3)c(Cl)nc2c1	?	i	11.6µM*	?	-53.5%	-8.4%
CCN1C(C(=O)c2ccccc2)=C(OC(=O)COc2ccccc2)c2ccccc2S1(=O)=O	-10.2%	·	·	·	-16.4%	·
Cc1[nH]c2ccccc2c1/C=C/c1cc[n+](C)cc1	91.6%	i	-7.1%	-23.4%	-0.1%	-14.9%
Oc1ccc(N=Nc2nc(-c3ccccc3)c(-c3ccccc3)[nH]2)cc1	-30.1%	11.2µM*	-21.5%	-4.5%	-28.0%	10.5%
O=C(C1CCCCC1)N1CCOc2ccc(CN3CCN(Cc4ccccn4)CC3)cc2C1	·	i	·	·	·	·
